Several values for one entry are separate records, joined by “and”; a condition that tells them apart may be missing. Equal entries are not always repeated. Activity calls are given as the source filed them. Calls follow the shape of the full dose curve.
biological target: 4'-phosphopantetheinyl transferase Sfp (Bacillus subtilis (strain 168)) (UniProt P39135); experiment: qHTS Assay for Inhibitors of Bacillus subtilis Sfp phosphopantetheinyl transferase (PPTase): Label Free Assay for SAR; details: purified Sfp with carrier protein, gel densitometry, 30 min
Source text: The covalent attachment of a phosphopantetheinyl (4'-PP) arm to a variety of synthases and other proteins is a key posttranslational protein modification. The 4'-PP is installed on the proteins post-translationally from coenzyme A (CoA) on a conserved serine residue by action of phosphopantetheinyl transferase (PPTase) enzymes. Phosphopantetheinylation is essential for synthase activity, and removal of the PPTase gene precludes natural product synthesis in microorganisms, or in the case of fatty acid biosynthesis, renders the organism unviable. PPTase enzymes belong to a distinct structural superfamily. Within bacteria, these enzymes are grouped into two classes based upon primary structure, the AcpS-Type and Sfp-Type PPTases.
Sfp-type PPTases, corresponding to an activator of surfactin production in Bacillus subtilis, are responsible for modifying type I polyketide and nonribosomal peptide synthases of prokaryotes. Sfp-type PPTases are responsible for the activation of a variety of pathogen-associated virulence factors. Among these compounds are toxins such as mycolactone from Mycobacterium ulcerans, siderophores such as vibriobactin from Vibrio cholerae or mycobactin from Mycobacterium tuberculosis, as well as the mycolic acids which form the waxy cell wall of Mycobacteria. The biosyntheses of these natural products are considered attractive targets for drug design.
In search of small molecule Sfp-PPTase inhibitors, a fluorescence quenching assay was developed for detection of Bacillus subtilis Sfp-PPTase enzymatic activity in a miniaturized high-throughput format. The consensus ybbr acceptor peptide […] was N-terminally labeled with Black Hole Quencher-2 (BHQ-2) and used in combination with rhodamine-labeled coenzyme A as a co-substrate.
This project seeks to identify inhibitors of Sfp phosphopantetheinyl transferase. The primary and secondary screens both utilized a rhodamine-modified CoA substrate. This experiment sought to confirm compound activity in a biochemical assay using the natural nucleotide substrate in conjunction with a whole-protein acceptor. We employed polyacrylamide gel electrophoresis in the presence of modest urea concentrations to achieve a conformationally sensitive separation of the apo- and holo- states of the acyl carrier protein (ACP) from E. coli [Rock, 1981, Cronan 1982]. Under conditions of limiting Sfp concentrations, quantitative determinations of enzyme activity can be made from images of the gels after treatment with an appropriately sensitive protein stain.
NIH Chemical Genomics Center [NCGC]
NIH Molecular Libraries Probe Centers Network [MLPCN]
Assay Submitter (PI): Michale Burkart, University of California, San Diego
Preparation of apo-ACP substrate.
A derivative of the AcpP locus from E. coli K12 containing a C-terminal fusion to a hexahistidine tag is expressed and purified from E.coli BL21(DE3) following standard procedures, (27) providing a mixture of the apo- and holo- forms of ACP in a ratio 3:2; as judged by UREA-PAGE. The resulting mixture (10 mg/ml) is reduced overnight in PBS buffer containing 10 mM DTT, and excess reducing agent removed by passage over a PD6 desalting column (Bio-Rad Laboratories, Hercules, CA). The sample is immediately pooled with an equal volume of activated thiol sepharose 4B (cat #17-0640-01, GE Healthcare, Piscataway, NJ) prepared according to the manufacturers recommendations; and the slurry agitated gently overnight at 4 deg C. The slurry was decanted into a disposable chromatography column and washed with 3 volumes of PBS. The filtrate and washes were pooled, concentrated, and the process iterated once to provide a solution of ACP that was >98% apo-form as judged by conformationally sensitive UREA-PAGE.
Label-free gel assay for phosphopantetheinylation.
Test compound (0.5 ul) dissolved in DMSO was added to 1.33 X enzyme solution (15 ul) containing 66 nM Sfp, 66 mM HEPES*Na pH 7.6, 13.3 mM MgCl2, 0.0133% NP40, and 1.33 mg/ml BSA. […]

SMILES | outcome | Potency
S=C(Nc1ccccn1)c1ccccn1 | inactive | 
Cc1ccnc(NC(=S)N2CCN(c3ccc(Br)cc3)CC2)c1 |  | 83.3 µM (active)
CCOC(=O)c1cc(-c2ccccc2)sc1NC(=O)c1ccc(OC)cc1 | inactive | 
COc1ccc(N2CCN(C(=S)Nc3cc(C)ccn3)CC2)cc1 |  | 83.3 µM (active)
C(=C1\Nn2c(COc3ccccc3)nnc2S1)/c1ccccc1 |  | 27.8 µM (active)
CCOC(=O)c1c(-c2ccc(C)o2)csc1NC(=O)CSc1nnnn1-c1ccccc1 |  | 27.8 µM (active)
CN(C)c1ccc(C(=S)N2CCN(Cc3ccccc3)CC2)cc1 |  | 27.8 µM (active)
CCc1c(C)sc(NC(=O)C2CCCCC2C(=O)O)c1C(N)=O (configuration not stated) | inactive | 
Cc1ccnc(NC(=S)N2CCN(c3cccc(C(F)(F)F)c3)CC2)c1 |  | 83.3 µM (active) and 3.09 µM (active)
O=C(Nc1nnc(COc2ccc(Cl)cc2)s1)c1ccco1 |  | 9.26 µM (active)
CC(C)(C)Cc1nnc(NC(=O)CSc2ccccc2)s1 | inactive | 
O=C(Nc1nnc(COc2ccc(Cl)cc2)s1)c1cccs1 |  | 250 µM (active)

Reference: PubChem BioAssay AID602392 (National Center for Advancing Translational Sciences (NCATS), 2012)
